ROC1-CUL1 inh = inhibitors of human ROC1-CUL1 ubiquitin ligase activity; P62877+Q13616; in vitro K48 di-Ub FRET, acceptor:donor ratio, 45 min; inhibition, % at 10 µM; hit rate 0.6% among 140,000; in the data active means inhibition above about 25%
Target sequence (P62877 whole entry, looked up): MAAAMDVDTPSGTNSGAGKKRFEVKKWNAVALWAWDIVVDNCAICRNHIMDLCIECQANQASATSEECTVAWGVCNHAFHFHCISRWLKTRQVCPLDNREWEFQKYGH
Target sequence (Q13616 whole entry, looked up): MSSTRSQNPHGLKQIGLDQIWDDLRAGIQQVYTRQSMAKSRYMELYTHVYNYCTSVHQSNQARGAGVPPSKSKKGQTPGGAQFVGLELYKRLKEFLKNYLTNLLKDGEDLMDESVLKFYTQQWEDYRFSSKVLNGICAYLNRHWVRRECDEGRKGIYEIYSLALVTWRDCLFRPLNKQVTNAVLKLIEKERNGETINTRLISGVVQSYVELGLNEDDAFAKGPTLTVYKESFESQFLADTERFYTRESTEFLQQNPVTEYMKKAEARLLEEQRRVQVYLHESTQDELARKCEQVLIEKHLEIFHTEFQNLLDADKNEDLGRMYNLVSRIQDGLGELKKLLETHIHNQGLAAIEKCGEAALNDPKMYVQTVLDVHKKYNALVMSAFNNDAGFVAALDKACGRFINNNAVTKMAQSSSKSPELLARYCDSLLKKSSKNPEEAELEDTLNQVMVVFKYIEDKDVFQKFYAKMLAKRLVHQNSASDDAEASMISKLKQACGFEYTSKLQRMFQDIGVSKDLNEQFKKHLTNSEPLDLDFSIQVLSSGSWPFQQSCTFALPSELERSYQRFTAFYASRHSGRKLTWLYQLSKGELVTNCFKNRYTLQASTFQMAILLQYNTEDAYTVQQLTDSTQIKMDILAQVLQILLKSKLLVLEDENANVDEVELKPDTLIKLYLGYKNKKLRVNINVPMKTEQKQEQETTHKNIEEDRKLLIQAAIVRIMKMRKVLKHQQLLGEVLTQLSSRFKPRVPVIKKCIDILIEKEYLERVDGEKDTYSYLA
* hit, by the source's call. Shown is part of a subset that was picked to be rich in hits.

SMILES	ROC1-CUL1 inh
CCc1ccccc1N1C(=O)/C(=C/c2cccn2-c2ccc(Cl)cc2)C(=O)NC1=S	36.4*
CCN=C1CC=C(Br)C=C(C(=O)/C=C/c2ccc(OC)c(OC)c2)C1=O	-5.6
Cc1ccc(N2C(=O)/C(=C/c3cn(CC(=O)O)c4ccccc34)C(=O)NC2=S)c(C)c1	54.3*
O=C(/C=C/c1ccco1)Nc1cccc(NC(=O)c2ccc(Cl)cc2Cl)c1	0.2
COc1ccc(C(=O)Nc2ccc3c(c2)C(=O)N(C2CCCCC2)C3=O)cc1	11.1
O=C(c1cccc(N2CCOCC2)c1)N1CCc2[nH]nc(-c3ccccc3)c2C1	6.2
CCC(=O)Nc1ccc(C(=O)N/N=C/c2c3ccccc3cc3ccccc23)cc1	5.1
COC(=O)c1ccc([C@H]2Nc3ccc(S(=O)(=O)Nc4ccc(C)cc4)cc3[C@H]3C=CC[C@H]32)cc1	10.8
CCOc1ccc(OCC)c(N2C(=O)NC(=O)/C(=C\c3ccc(OCC#N)cc3)C2=O)c1	2.1
O=C(COC(=O)c1ccc2c(c1)C(=O)N(c1ccc(O)cc1)C2=O)c1ccccc1	-4.7
O=C1NC(=S)N(c2cccc(Br)c2)C(=O)/C1=C/c1cc(Br)c(O)c(Br)c1	4.4
Cc1ccc2nc(CCC(C)C3CCC4C5CC[C@@H]6CC(O)CC[C@]6(C)C5CC[C@]34C)[nH]c2c1 (stereo partly specified)	-1.0
Cc1ccccc1NC(=O)C1C2c3ccccc3OC1(C)N=c1s/c(=C/c3cnn(C)c3C)c(=O)n12 (stereo unspecified)	-4.1
N#CC(C#N)c1nc(-c2ccccc2)nnc1-c1ccccc1	-13.6
CC(C)(C)C(=O)N1CCN(c2ccnc3cc(Cl)ccc23)CC1	6.8
N#C/C(=N\Nc1c(Cl)cc(Cl)cc1Cl)C(=O)c1ccc(Cl)cc1	82.2*
Cc1cccc(OCCCOc2ccccc2/C=C2\C(=O)NN(c3ccccc3)C2=O)c1	32.2*
O=C(COc1ccc(/C=C2/SC(=O)N(CC(=O)N3CCOCC3)C2=O)cc1)N1CCOCC1	5.7
C=C(C)CSc1nc2c(C)cccc2[nH]1	-8.1
CS(=O)(=O)C(C(=O)c1ccccc1)C(=O)c1ccccc1	-4.8
COc1ccc(F)cc1S(=O)(=O)N1CCOCC1	0.2
COc1ccc(CNc2c(F)c(F)c3nc4snc(C)c4cc3c2F)cc1	-5.9
O=C1c2cc(Cl)ccc2OCC1Br (stereo unspecified)	-5.9
CCOC(=O)c1cc(-c2ccc(/C=C3/C(=O)ON=C3C)o2)ccc1Cl	-2.1
COc1cccc(-c2ccc3c(N)c(C(=O)Nc4ccc(Br)c(C)c4)sc3n2)c1	9.1
SMILES	ROC1-CUL1 inh
Cc1ccc(/C=N/N2C(=O)/C(=C\c3ccc(C)cc3)SC2=Nc2c(C)n(C)n(-c3ccccc3)c2=O)cc1	-2.8
COc1ccc(Br)cc1C(=O)NCc1cccs1	-2.7
CCN1CCN(CC(=O)N(CC)CC2CCCN(CCc3cccc(F)c3)C2)CC1 (stereo unspecified)	2.9
Cc1cc(=O)n2ncnc2n1CC(=O)NNC(=O)Nc1ccccc1	10.5
CCN(CC1CCN(C2CCN(C)CC2)CC1)C(=O)c1ccc(C=O)cc1	2.2
O=C1Nc2c(cc([N+](=O)[O-])cc2[N+](=O)[O-])C(=O)C1(Cl)Cl	21.2
COc1cc(N2CCCC2)c(OC)cc1/C=C1\SC(=O)N(Cc2ccc(C)cc2)C1=O	-13.0
N=C1/C(=C/c2ccc(-c3ccccc3)o2)C(=O)N=C2SC(c3ccccc3Cl)=NN12	3.5
C=CCn1c(=O)c2c(nc3n(CC)c(C)cn23)n(C)c1=O	-8.4
Cc1cc(O)ccc1NS(=O)(=O)c1ccccc1	9.4
CC(=O)C1=NC(=O)c2ccccc2C1O (stereo unspecified)	53.5*
CC1(C)CC(NC(=O)NC2CCCC2)CC(C)(C)N1	6.0
O=C1C=C(c2ccccc2)OC(=O)C1	1.4
Cc1ccc(/C=C2\C(=O)NC(=O)N(c3ccc(Br)c(C)c3)C2=O)cc1	-0.8
COc1cccc(/C=C/C(=O)c2ccccc2)c1	0.0
COc1cc(NS(=O)(=O)c2ccc(NC(=O)c3ccc(COc4ccc5c(c4)CCC5)o3)cc2)ncn1	-1.1
CN=C1CC=C(Br)C=C(C(=O)/C=C/c2cccc(OC)c2)C1=O	44.1*
CN=C1CC=CC=C(C(=O)/C=C/c2cccc(Oc3ccccc3)c2)C1=O	104.3*
CC(C)COc1cccc(-c2cc(C(=O)NC(=S)N=C3C(=O)N(c4ccccc4)N(C)C3C)c3ccccc3n2)c1 (stereo unspecified)	8.7
CSc1cccc(NC(=O)CSc2nnc(-c3ccc(Cl)cc3)n2N)c1	-1.4
O=c1c(Cl)nc(Cl)cn1-c1ccc(Cl)c(Cl)c1	32.4*
CCOc1ccc(Br)cc1/C=C1/C(=O)NN(c2ccc(I)cc2)C1=O	21.3
Cc1ccc(N2C(=O)/C(=C/c3cc(C)n(C(C)C)c3C)C(=O)NC2=S)c(C)c1	-7.1
CS(=O)(=O)C#Cc1ccccc1	51.8*
COc1ccc(C2C3=C(CC(C)(C)CC3=O)N(c3ccc([N+](=O)[O-])cc3Cl)C(=N)C2C#N)cc1COc1c(C)cccc1C (stereo unspecified)	0.9
CCOC(=O)c1nn(-c2ccccc2C(=O)O)c(N)c1C(N)=S	9.7
Cc1ccc(N2C(=O)/C(=C/c3ccc(N4CCN(C)CC4)o3)C(=O)NC2=S)cc1	-4.3

High-throughput results from PubChem.
